Bioassay records (PubChem)
IL-1B inflam inh = blocks inflammasome-driven IL-1 beta release; actives 4.7% (n = 360,000); THP-1 LPS/ATP IL-1B secretion, AlphaLISA, 16 h; hits give low values; activity change, % at 57.5 µM; in the data active = activity change below about -50%; inconclusive = mostly about -30% to -49%; note: % is set by controls: 0 for no effect and ±100 for the full control effect
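Secreted IL-1B measured by AlphaLISA bead assay after 16 h compound exposure of THP-1 cells; compounds (final up to 57.5 uM) added 1 h before LPS (250 ng/mL) and ATP (1.25 mM) stimulation; lower signal means less secretion.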
HT1080 IDH1KD tx = HT-1080 IDH1 knockdown cell toxicity (counter line); actives 2% (n = 360,000); HT-1080 IDH1 knockdown viability, ATP luminescence, 48 h; Potency, µM (top dose mostly 46.1 µM), without a hit: at the top dose activity, negative = toxicity, most hits filed as cytotoxic;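 note: potency is the fitted concentration of half-maximal effect; 0% = DMSO wells and -100% = cell-free medium wells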
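Luminescent ATP read-out (CellTiter-Glo, 10 min at room temperature) after 48 h compound exposure at 37 °C gave viability of IDH1-knockdown HT-1080 cells. Activity was normalised to DMSO and cell-free wells, then fitted as concentration-response curves.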
Giardia killer = kills Giardia lamblia; Giardia lamblia trophozoite viability; activity change, % at 7.66 µM, hits read low; actives 0.15% (n = 340,000); AID 540267; in the data active = activity change below about -80%; inconclusive = between about -30% and that limit;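 note: parasites exposed to compound for two days anaerobically before the ATP read; % is set by controls: 0 for no effect and ±100 for the full control effect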
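Viability, read as ATP luminescence: trophozoites at 100 cells/well, compound added, 48 hrs anaerobic at 37 deg C, then 15-30 min room-temperature development before reading.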
HT1080-NT tox = kills 2HG-producing HT-1080-NT fibrosarcoma cells | actives 1.6% (n = 360,000) | HT-1080-NT fibrosarcoma viability, CellTiter-Glo ATP luminescence, 48 h | Potency, µM (series often up to 46.1 µM), for the others: at the top dose activity, negative = less viability, hits mostly cytotoxic;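 note: NT is the 2HG producing partner of a matched IDH1 knockdown line; potency is the fitted concentration of half-maximal effect; 0% = DMSO-treated cells and -100% = media-only wells without cells; nearly all actives have a fitted effect of over 55% in size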
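HT-1080-NT; 750 cells/well; 5% FBS RPMI; 48 h compound, 37 degrees C; CellTiter-Glo luminescence; curve fitting and curve-class assignment.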
TGFb inhibitor = TGF-b pathway inhibition; actives 1.2% (n = 410,000); HepG2 CAGA-GFP TGF-b/SMAD3 reporter, GFP fluorescence, 18 h; TGF-beta stimulated, 500 pg/mL final; Potency, µM (doses to about 46.1 µM), without a hit: at the highest dose activity, negative = inhibition, actives largely listed as inhibitors; note: potency is the fitted concentration of half-maximal effect; % is set by controls: 0 for no effect and ±100 for the full control effect; nearly all actives have a fitted effect of over 65% in size
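HEPG2 CAGA-GFP reporter cells (1000/well, DMEM with 1% FBS) received compounds, then recombinant TGF-beta at 500 pg/mL final for 18 hours at 37 degrees C. Per-cell GFP summed per well was normalised to unstimulated and stimulated DMSO controls before curve fitting.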
HepG2 viability = HepG2 cytotoxicity, counter-screen for TGF-b inhibitors. HepG2 CAGA-GFP viability, ATP luminescence, 18 h. AID 588856. Potency, µM (doses to about 46.1 µM), without a hit: at the top dose activity change, negative = cytotoxicity, hits mostly cytotoxic. actives 0.76% (n = 410,000); note: potency is the fitted concentration of half-maximal effect
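CellTiter-Glo luminescence gave cytotoxicity after 18 hours at 37 degrees C. The cells were HepG2 CAGA-GFP in 1% FBS DMEM, stimulated with 500 pg/mL TGF-beta after compound addition. %Activity was normalised to no-cell wells (complete cell-killing) and DMSO (no toxicity), and curves were fitted and classified.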
An asterisk follows results filed as active; ? = inconclusive; · = no result given; ! = not confirmed by another sample. A selection: hits, their analogues and other compounds. The true share with any hit is near 6.5%. Unless noted, calls come from the whole dose curve; as a rule, active = well fitted curve in the direction sought with a large enough effect; inconclusive = small, poorly fitted or top-dose-only effect, or another doubt; inactive = no such curve, though single readings can be large; an effect the other way counts as inactive or inconclusive.

SMILES | IL-1B inflam inh | HT1080 IDH1KD tx | Giardia killer | HT1080-NT tox | TGFb inhibitor | HepG2 viability
O=C(NCCN1CCCCC1)c1ccc(Oc2cc(Cl)cc(Cl)c2)o1 | · | 25.9µM* | -14.0 | ? | ? | -6.5%
Cc1ccsc1/C=C/c1ccc2cccc(O)c2n1 | -26.0 | 11.2µM* | -3.8 | 12.6µM* | ? | -29.9%
COc1ccc(-n2nnnc2/C=C\Nc2ccccc2C(=O)c2ccccc2)cc1 | 47.0 | 5.17µM* | 8.6 | 5.8µM* | 9.5% | -4.7%
O=C1COc2ccc(S(=O)(=O)CCC(=O)N3CCN(c4cccc(Cl)c4)CC3)cc2N1 | 41.2 | ? | -20.9 | ? | -0.9% | -3.9%
Cc1ccc(-c2cc(C(=O)N/N=C/c3c(C)nn(-c4ccccc4)c3C)n[nH]2)s1 | -4.3 | 1.84µM* | -24.4 | 1.64µM* | 12.6µM* | -30.8%
CC1=C(C(=O)c2ccccc2)C(c2ccc(OC(F)F)cc2)NC(=S)N1 (stereo unspecified) | ? | 14.6µM* | 3.1 | ? | ? | -7.2%
Cn1cc([N+](=O)[O-])c(C(=O)Nc2nc(-c3ccc(Cl)cc3)cs2)n1 | -120.4* | 3.26µM* | -21.5 | 2.91µM* | ? | 6.31µM*
Cc1cccc(Cn2ncc(Cl)c(Cl)c2=O)c1 | -102.4* | 7.08µM* | -4.5 | 12.6µM* | ? | -90.9%
COc1cccc(OC)c1OCCN1CCCC1 | 14.9 | 0.6% | -17.7 | -3.0% | -2.1% | 1.8%
COc1ccc(CN(Cc2nc3ccccc3c(=O)[nH]2)C(=O)NC2CCCCC2)cc1 | -58.0* | -8.9% | 13.6 | -10.5% | -4.6% | 3.1%
CCCC1=Nc2cc(C(=O)N3CCC(C(=O)OCC)CC3)ccc2Sc2ccccc21 | -3.6 | -11.9% | -1.3 | ? | 12.6µM*! | -9.0%
COc1cc(/C=C2\SC(=Nc3ccccc3)N(CCc3c[nH]c4ccccc34)C2=O)ccc1OC(C)C(=O)O (stereo unspecified) | ? | -29.6% | -18.5 | -18.1% | -17.1% | -18.3%
O=C(Nc1ccnn1C1CCN(C(=O)c2ccc(Cl)cc2)CC1)C1CC1 | 0.4 | 6.7% | 8.8 | 9.6% | -18.7% | -15.7%
CCOC(=O)c1c(NC(=O)c2ccc(S(=O)(=O)N3CCC(C)CC3)cc2)sc2c1CCN(C)C2 | · | · | · | · | 46.0% | -73.8%
O=C(CCc1ccccc1)NNC(=O)Nc1cccc(Cl)c1 | 27.9 | -1.2% | -11.1 | -11.1% | -1.2% | 3.1%
CCOC(=O)C1=C(C)N(CCCC(=O)O)C(=O)NC1C(CC)CC (stereo unspecified) | 26.0 | 7.3% | 3.9 | -0.6% | 10.6% | -12.5%
O=C(Nc1nc(-c2ccc(Cl)cc2)cs1)NC1CCCCC1 | 0.0 | ? | 7.1 | -25.3% | 11.2µM* | -35.1%
Cc1ccc(/C=N/Nc2nncc(-c3ccccc3)n2)o1 | -9.4 | -19.8% | 3.5 | -23.3% | 5.2% | 16.4%
O=C(/C=C\NCC(=O)c1ccccc1)c1ccc2ccccc2c1 | -53.9* | 10.8% | -9.1 | 0.2% | 8.3% | 9.6%
c1ccc(Nc2c3c(nc4ccccc24)CCC3)cc1 | -12.6 | ? | -3.2 | -7.9% | ? | -15.4%
CC(C)C[C@H](NC(=O)N1CCn2c1nc1ccccc12)C(=O)NCCc1ccccc1 | -50.6* | -20.1% | -10.3 | -18.1% | ? | 1.0%
OC(c1ccc(F)cc1)c1ncc(-c2ccc(Oc3ccccc3)cc2)[nH]1 (stereo unspecified) | -4.1 | ? | · | ? | ? | 15.8µM*
O=C(NCCSSCCNC(=O)c1ccccc1)c1ccccc1 | -67.5* | -27.3% | -10.5 | -15.0% | ? | -4.0%
Cc1ccc(S(=O)(=O)N2CCCCC2)cc1NC(=O)CCNC(=O)c1ccc([N+](=O)[O-])cc1 | 8.0 | -2.7% | 13.5 | -5.5% | ? | -2.0%
COC(=O)c1nnn(CC(=O)Nc2cccc(OC)c2)c1C(=O)OC | -60.8* | 9.7% | 5.3 | 20.6% | -0.5% | -19.6%
SMILES | IL-1B inflam inh | HT1080 IDH1KD tx | Giardia killer | HT1080-NT tox | TGFb inhibitor | HepG2 viability
COc1cccc(CNC(=O)Cn2cc3c(n2)-c2c(oc(C(=O)N4CCCC4)c2C)CC3)c1 | · | · | · | · | ? | -14.2%
CC(C)(C)c1ccc(C(=O)Nc2ccc(C(=O)N3CCOCC3)cc2)cc1 | -85.3* | -7.5% | 24.0 | -4.1% | 8.1% | 17.8%
O=C(Nc1ccc(F)cc1F)c1sccc1SCc1cccc(C(F)(F)F)c1 | -26.8 | 1.1% | 8.5 | 9.8% | ? | -7.5%
O=c1/c(=C\c2ccc(O)cc2)sc2nc(-c3ccccc3)c(-c3ccccc3)n12 | -57.3* | 18.3% | 1.4 | 3.3% | -5.8% | -7.4%
O=C(Nc1ccc(Cl)cc1)Nc1nc(-c2ccccc2)cs1 | -27.7 | 6.7% | -13.5 | 15.5% | ? | -6.6%
COC(=O)CSc1ccc(-c2nc3ccc(C)cc3[nH]2)cn1 | -89.6* | 13.8% | 18.8 | -1.1% | ? | -20.2%
CCOC(=O)/C=C1\SCC(=O)N1Cc1nnc(-c2ccccc2Br)o1 | -3.8 | -4.8% | 15.2 | 2.5% | 31.4% | -7.0%
O=C(OCc1cc(=O)c(OC(=O)c2ccccc2)co1)c1ccccc1 | -0.2 | 11.2% | 2.1 | 2.6% | 8.2% | 2.1%
CNC(=O)c1nnsc1S(=O)(=O)c1ccc(Cl)cc1 | -98.1* | 2.91µM* | -8.4 | ? | 11.2µM* | 17.8µM*
O=C(/C=C/c1cccs1)NC(=S)Nc1ccccc1 | -62.1* | 25.5% | 0.9 | 25.0% | -21.0% | -24.6%
Cc1c(CN2CCCC(C(=O)c3cccc(OC(C)C)c3)C2)c(=O)n(-c2ccccc2)n1C (stereo unspecified) | 21.1 | 0.0% | 15.7 | -16.3% | 5.5% | -18.2%
O=S(=O)(c1ccc(-n2cnnn2)cc1)N1CCNCC1 | -24.5 | -3.8% | -1.4 | -2.0% | 9.2% | -0.6%
Cc1ccc(C(=O)CCS(=O)(=O)c2ccc(Br)cc2)cc1 | ? | 2.5% | 1.1 | 4.8% | ? | -78.9%
O=C(Nc1ccc(NC(=O)C2CC2)nc1)c1cnccn1 | 7.7 | 7.3% | 13.7 | -0.2% | 5.5% | 18.3%
